Molecules are shown by their SMILES. The whole screen tested about 87,000 compounds, of which about 540 (0.62%) were called active. This is one part of a sample in which actives are shown more often than they occur. How the calls were made is not given here. Results with a measured potency or affinity are listed apart.

A short description of the assay: MT1-MMP gene expression reporter suppression – cell-based, luciferase reporter, luminescence (AID 618).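 Further: actives suppress MT1-MMP promoter-driven transcription so potencies describe inhibitors.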 As to conditions: MT1-MMP promoter luciferase reporter cells. (Reporter assays use an easily measured gene product as a stand-in for the process of interest.)
With `COC(=O)Cc1ccc(NC(=O)c2ccc(C)c(C)c2)cc1`, the call was inactive.
The same measure for `Cc1ccc2nc(SCC(=O)Nc3cc(C(F)(F)F)ccc3N3CCOCC3)[nH]c2c1`: “active”; for `COCc1cc(C)nc2sc(C(=O)Nc3nccs3)c(N)c12`: “inactive”; for `COc1ccc(NS(=O)(=O)c2cc(C)ccc2NC(=O)c2cc(C)oc2C)cc1`: “active”.
Regarding `Cn1cccc1C(=O)NC(=O)COC(=O)CC12CC3CC(CC(C3)C1)C2`, the molecule was called inactive.
Turning to `O=C(Nc1nnc(-c2ccco2)s1)c1ccccc1`, the molecule was called inactive.
The same measure for `Cc1c(C(=O)Nc2ccncc2)oc2ccccc12`: “inactive”.
On to `CCCCn1c(C(C)NC(=O)c2cccs2)nc2ccccc21` (configuration not stated), for which the molecule was called inactive.
As to `Cc1c(C(=O)c2ccc(Cl)cc2Cl)cnc2cc3c(cc12)OCO3`, the molecule was called inactive.
The same measure for `NC(=O)CSc1nnc2sc3ccccc3n12`: “inactive”; for `Cc1oc(-c2ccc3c(c2)OCCO3)cc1C(=O)NC(CCC(=O)O)C(=O)O` (configuration not stated): “inactive”; for `CCOC(=O)COc1nc(Nc2ccccc2C)nc(N(C)C)n1`: “inactive”.
The same measure for `CCOC(=O)C(NS(=O)(=O)c1ccc(Br)cc1)C(C)C` (configuration not stated): “inactive”; for `CCc1ccc2oc(-c3cc(N=Cc4cccc(OC)c4O)ccc3O)nc2c1`: “active”; for `CC1=CC(C)(C)Nc2ccc(OC(=O)c3cccnc3)cc21`: “inactive”.
The same measure for `O=C(Nc1cccnc1)c1noc2c1CCCCC2`: “inactive”; for `Cc1ccc(-c2nc(CS(=O)(=O)CC(=O)NC3CCCCC3C)c(C)o2)cc1` (configuration not stated): “inactive”.
In the case of `COc1ccc(C2C(C#N)=C(N)N3C(=C2C#N)Sc2ccccc23)cc1` (configuration not stated), the molecule was called inactive.
With `CCCNCC(O)COc1ccccc1C(=O)CCc1ccccc1` (configuration not stated), the molecule was called active.
The same measure for `CC(=O)c1c(C)[nH]c(C(=O)Nc2cc(C)ccc2C)c1C`: “inactive”.
The same measure for `CCn1cc(C(=O)NCc2ccco2)c(=O)c2cc(S(=O)(=O)N3CC(C)CC(C)C3)ccc21` (configuration not stated): “inactive”; for `O=C(COc1c(F)c(F)c(C(F)(F)F)c(F)c1F)Nc1ccc(N2CCOCC2)c(Cl)c1`: “inactive”.
In the case of `COc1ccccc1N1CCN(C(=O)CSc2nnc(NC(=O)c3ccco3)s2)CC1`, the outcome was inactive.
On to `O=C(c1nc2nc(-c3ccccc3)cc(C(F)(F)F)n2n1)N1CCOCC1`, for which the molecule was called inactive.
The same measure for `COc1ccc(OCc2ccc(C(=O)O)cc2)cc1`: “inactive”.
Regarding `COc1ccc(OCCSc2nnc3sc4ccccc4n23)cc1`, the molecule was classed as inactive.
In the case of `Cc1ccccc1S(=O)(=O)Cc1ccc(C(=O)N2CC(C)CC(C)C2)o1` (configuration not stated), the molecule was called inactive.
As for `COC(=O)CSc1nnc(-c2ccncc2)o1`, the molecule was called inactive.
The same measure for `CCCOc1ccc(-c2nnc(-c3ccncc3)o2)cc1`: “inactive”; for `c1ccc(-c2noc(-c3ccc4c(c3)OCO4)n2)nc1`: “active”; for `COCCn1c(C)cc(C(=O)CSc2nncn2-c2ccccc2)c1C`: “inactive”.
The same measure for `Nc1nonc1C(=O)NCCNCc1ccccc1OCc1ccccc1F`: “inactive”; for `CCOC(=O)C1CCN(Cc2ccc(F)cc2F)CC1`: “inactive”; for `CC(C)(C)NC(=O)Nc1ccc2nccnc2c1`: “inactive”.
For `CCOC(=O)c1[nH]c(C)c(C(=O)Nc2cc(Cl)ccc2C)c1C`, the outcome was active.
The same measure for `Cc1[nH]c2ccccc2c1/C=N/n1cnnc1`: “inactive”; for `COc1ccccc1C(=O)Nc1nnc(-c2ccco2)s1`: “inactive”.
With `CC(=O)N1CCc2[nH]c3ccccc3c2C1`, the molecule was called inactive.
For `CC(C)NC(=O)c1c2c(nc3ccccc13)CCCC2`, the molecule was called inactive.
The same measure for `CCN(CC)c1ccc2cc(C(=O)Nc3ccccn3)c(=O)oc2c1`: “inactive”; for `Cc1ccc(N/C=C/C(=O)c2ccc(C)cc2)cc1`: “inactive”.
Turning to `CCN(Cc1ccccc1)S(=O)(=O)c1ccc2oc(C(=O)O)c(C)c2c1`, the outcome was inactive.
The same measure for `COC(=O)c1ccc(Oc2cc(C)nc(-n3nc(C)cc3C)n2)cc1`: “active”.
The same measure for `COc1ccccc1-c1cc(C(F)(F)F)nc(S(=O)(=O)CCCC(=O)O)n1`: “inactive”.
Regarding `CC1CCc2nc(NC(=O)CN3CCOCC3)sc2C1` (configuration not stated), the call was inactive.
With `CC1=CC(C)(C)N(S(=O)(=O)c2ccc(F)cc2)c2ccc(C)cc21`, the result was inactive.
Turning to `COc1cc(C)c(Cl)cc1S(=O)(=O)n1cnc(C)c1`, the result was inactive.
Turning to `CC(=O)n1nc(-c2ccccc2)nc1NCc1ccc(F)cc1`, the molecule was classed as inactive.
The same measure for `O=C(Nc1ccc(-c2nc3cc(Cl)ccc3o2)cc1)C1CCCO1` (configuration not stated): “inactive”.
On to `O=C(N/N=C/c1ccc([N+](=O)[O-])s1)c1cccc(Br)c1`, for which the molecule was called inactive.
The same measure for `Cc1ccc(C)c(OCCCCn2ccnc2)c1`: “inactive”; for `Cc1cc(NCCCN2CCOCC2)n2ncc(-c3ccccc3)c2n1`: “inactive”; for `O=C(COc1ccccc1)Nc1nc2ccccc2[nH]1`: “inactive”.
The same measure for `O=C1CCC(C(=O)OCc2c(Cl)cccc2Cl)N1` (configuration not stated): “inactive”.
The same measure for `Cn1c(C(=O)N2CCN(Cc3ccccc3)CC2)cc2c(=O)n(C)c3ccccc3c21`: “inactive”.
Turning to `Cn1ncc(N=Cc2ccc([N+](=O)[O-])cc2)c1C(=O)N1CCOCC1`, the outcome was inactive.
On to `C=CCc1c(C)c(C#N)c2nc3ccccc3n2c1N1CCN(C)CC1`, for which the molecule was called inactive.
The same measure for `Cn1c(C(=O)N2CCCC(C(=O)NCCc3ccccc3)C2)cc2sccc21` (configuration not stated): “inactive”; for `c1ccc(Nc2ccccc2Nc2ccccn2)nc1`: “inactive”.
The same measure for `COc1cccc2cc(C(C)=O)c(=O)oc12`: “inactive”; for `COC(=O)c1noc(-c2ccc(C)cc2)n1`: “inactive”; for `COc1cccc(CN2C(=O)c3ccccc3C2C(=O)NCC2CCCO2)c1` (configuration not stated): “inactive”.
The same measure for `CCOc1ccc(NC(=O)CCN2CCN(c3ccccc3F)CC2)cc1`: “inactive”; for `O=C(O)C1=C(C(=O)N2CCN(C(=O)c3ccco3)CC2)CCCC1`: “inactive”.
On to `CCOc1ccc(C(=O)Nc2cccc(C)n2)cc1`, for which the molecule was classed as active.
The same measure for `Nc1ccc2nc(-c3ccccn3)[nH]c2c1`: “inactive”; for `COc1ccc(Cn2nnnc2C(c2ccc(N(C)C)cc2)N2CCC(C)CC2)cc1` (configuration not stated): “inactive”; for `CCOc1ccc(NC(=O)CCCc2cc(-c3ccc(OCC)cc3)on2)cc1`: “inactive”.
The same measure for `O=C(Cn1cc2c(n1)CCCCC2)NC1CCCCCC1`: “inactive”; for `Cc1ccc2[nH]c(=O)c(-c3noc(C(C)C)n3)cc2c1`: “inactive”.
The same measure for `CC(=O)C1=C(O)C(=O)N(Cc2ccccc2)C1c1cccs1` (configuration not stated): “inactive”; for `COCCNC(=O)CNS(=O)(=O)c1ccc2nc(C)sc2c1`: “inactive”.
In the case of `CCN(CC)c1ccc2cc(C(C)=O)c(=O)oc2c1`, the call was inactive.
The same measure for `FC(F)C(F)(F)C(F)(F)C(F)(F)c1cc(-c2ccccc2)n[nH]1`: “inactive”; for `c1c2c(cc3sc(N4CCOCC4)nc13)OCCO2`: “active”; for `COc1ccc(C(=O)N2CCc3cc(OC)c(OC)cc3C2)cc1OC`: “inactive”.
Turning to `CN(C)c1ccc(C(=O)c2ccccc2)cc1`, the outcome was inactive.
`O=C(NCC1COc2ccccc2O1)c1c[nH]c2ccc(S(=O)(=O)N3CCOCC3)cc2c1=O` (configuration not stated): the molecule was classed as inactive.
The same measure for `c1ccc(-n2nnc3c(N4CCOCC4)ncnc32)cc1`: “active”; for `COc1ccc(OC)c(S(=O)(=O)Nc2ccc(CC(=O)O)cc2)c1`: “inactive”.
The same measure for `COc1ccc(C(=O)Nn2c(SCC(=O)c3ccccc3)nc3ccccc3c2=O)cc1`: “inactive”; for `Cc1cc2c(c(=O)n1Cc1ccccn1)C(C(C)C)C(C#N)=C(N)O2` (configuration not stated): “inactive”; for `COc1ccc(CC(C(=O)Nc2cc(C)ccc2C)/C(N)=N/O)cc1` (configuration not stated): “inactive”.
Consider `O=C(NNC(=O)c1ccc(SCC2CCCO2)c([N+](=O)[O-])c1)c1ccc(F)cc1` (configuration not stated), for which the call was inactive.
The same measure for `Cc1cc(NC(=O)CS(=O)(=O)c2cn(Cc3ccc(F)cc3)c3ccccc23)no1`: “inactive”.
The same measure for `Cc1nc2nc(-c3cccs3)cn2nc1C`: “inactive”; for `COc1ccc2nc(NC(=O)C3COc4ccccc4O3)sc2c1` (configuration not stated): “inactive”; for `CC(=O)c1cccc(NC(=O)c2cc3ccccn3n2)c1`: “inactive”.
Consider `CCCCN(C)C(=O)c1oc2ccc(S(=O)(=O)N3CCCCCC3)cc2c1C`, for which the molecule was classed as inactive.
The same measure for `CSc1cc(-c2ccccc2)n(Cc2c(Cl)cccc2Cl)c(=O)c1C#N`: “active”.
The same measure for `CCOc1cc(-c2noc(N)c2C(=O)OC)cc(OCC)c1OCC`: “inactive”; for `CCOC(=O)CSC1=C(C#N)C(c2ccc(C)o2)CC(=O)N1` (configuration not stated): “active”.
For the molecule `O=C1CC(c2ccc3c(c2)OCO3)Sc2nc3ccccc3n21` (configuration not stated), the outcome was active.
The same measure for `OC(CCN1CCCC1)(c1ccccc1)C1CCCCC1` (configuration not stated): “inactive”; for `CCOC(=O)c1ccc2nc3c(cc2c1)CCS3`: “inactive”; for `CCCC(C)NC(=O)C1CCN(S(=O)(=O)c2ccccc2)CC1` (configuration not stated): “inactive”.
Turning to `CC(=O)NC1CC2CCCC(C1)N2C(=O)Nc1ccccc1` (configuration not stated), the molecule was classed as inactive.
On to `COc1ccc(-c2c(C)n([O-])c(C)c(C)[n+]2=O)cc1`, for which the molecule was called inactive.
On to `COc1ccccc1C(=O)Nc1ccc2c(c1)nc(CN1CCN(C(C)=O)CC1)n2C`, for which the molecule was classed as inactive.
The same measure for `COc1cc(NC(=O)CN(c2ccc(C)cc2)S(=O)(=O)c2c(C)nn(C)c2C)cc(OC)c1`: “inactive”; for `C=C(C)c1cccc(C(C)(C)NC(=O)N2CCN(CC(N)=O)CC2)c1`: “inactive”; for `O=C1C(C=Nc2ccccc2O)=C(O)c2ccccc21`: “inactive”.
The same measure for `O=C(NCC(c1cccs1)N1CCOCC1)c1ccco1` (configuration not stated): “inactive”; for `Cc1cccn2c(=O)c3cc(C(=O)NCc4ccco4)c(=N)n(CCOCCO)c3nc12`: “inactive”; for `CC(C)c1nnc(NC(=O)c2sc3ccccc3c2Cl)s1`: “inactive”.
In the case of `CCOCCn1c(CN2CCN(CC)CC2)nc2c1c(=O)n(C)c(=O)n2C`, the call was inactive.
For `COc1cccc(CC2CC(=O)N(CCc3ccc4c(c3)OCO4)C2=O)c1` (configuration not stated), the call was inactive.
The same measure for `Cc1sc(NC(=O)c2ccccc2)c(C(=O)NC(C)C)c1C`: “inactive”; for `CCN(CC)C(=O)C(C)N(C#N)c1nc(NC(C)C)nc(NC(C)C)n1` (configuration not stated): “inactive”; for `c1ccc(C2=Nn3c(nnc3-c3ccncc3)SC2)cc1`: “inactive”.
The same measure for `COC(=O)CSc1nc2ccc(C)cc2[nH]1`: “inactive”.
In the case of `C=CCNc1nc(N(c2ccccc2)c2ccccc2)nc(-n2ccnc2)n1`, the call was inactive.
The same measure for `COCCOC(=O)c1[nH]c2c(c1C)C(=O)CC(c1ccc(N(C)C)cc1)C2` (configuration not stated): “inactive”; for `Cc1c(C(=O)OCC(C)C)[nH]c2c1C(=O)CC(c1ccco1)C2` (configuration not stated): “active”.
The same measure for `NC(=O)c1ccccc1N/C=C/C(=O)c1ccc(F)cc1`: “inactive”; for `Cc1cnc(NC(=O)COc2ccccc2Cl)s1`: “active”; for `CCC1=C/C(=C/N(C)c2ccccc2)C(=O)S1`: “inactive”.
Consider `c1c2c(cc3sc(N4CCOCC4)nc13)OCO2`, for which the result was inactive.
`COc1ccccc1-c1coc2c(CN3CCN(CCO)CC3)c(O)ccc2c1=O`: the outcome was inactive.
The same measure for `Cc1noc(C)c1CSc1nnc2scc(-c3ccc(Cl)cc3)n12`: “inactive”.
Take `Cc1occc1-c1nc(-c2ccccn2)no1`: the molecule was classed as inactive.
The same measure for `COc1ccc(NC(=O)c2nc3nccc(C)n3n2)cn1`: “inactive”.

The values above are taken from PubChem BioAssay AID618 (Sanford-Burnham Center for Chemical Genomics, 2007).
